These results are taken from PubChem BioAssay (NCATS).

Records with an inconclusive call do not appear. Calls of active or inactive are those of the source. Unless noted, calls follow the shape of the dose curve; as a rule, active = well fitted curve in the direction sought with a large enough effect; inconclusive = small, poorly fitted or top-dose-only effect, or another doubt; inactive = no such curve, though single readings can be large; an effect the other way counts as inactive or inconclusive.

The nature of assay [1]: qHTS profiling of the MIPE4 collection as inhibitors of Plasmodium falciparum (3D7) proliferation (AID 743344; call rule not given here;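 also: scaled between DMSO vehicle wells and 0.29 µM artemisinin as full inhibition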). The conditions noted are these: P. falciparum 3D7 in erythrocytes, SYBR Green DNA fluorescence, 72 h; at 28.5 µM unless noted. A digest of the protocol: (§1)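 Erythrocytes infected with P. falciparum (0.3% parasitemia, 2.5% hematocrit) incubated with compounds 72 h at 37 C, 5% CO2. Lysis with saponin/Triton buffer containing SYBR Green I, overnight at room temperature in the dark; DNA fluorescence (485/535 nm) normalised to 0.29 uM artemisinin and DMSO.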
A general note: In qHTS, concentration-response curves come from the screen itself.

Assay [2] in a line: qHTS profiling of the MIPE4 collection as inhibitors of Plasmodium falciparum (DD2) proliferation (AID 743345; call rule not given here). The conditions noted are these: P. falciparum Dd2 in erythrocytes, SYBR Green DNA, 72 h; at 28.5 µM unless noted. A digest of the protocol:
as §1

Assay [3] in a line: qHTS profiling of the MIPE4 collection as inhibitors of Plasmodium falciparum (DD2) proliferation (Rep 2) (AID 743346; call rule not given here). The conditions noted are these: P. falciparum Dd2 in erythrocytes, SYBR Green DNA, 72 h; at 28.5 µM unless noted. A digest of the protocol:
as §1

Assay [4] can be described thus: qHTS profiling of the MIPE4 collection as inhibitors of Plasmodium falciparum (HB3) proliferation (AID 743347; call rule not given here;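 also: plate controls were DMSO vehicle wells for no effect and artemisinin wells for full effect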). The conditions noted are these: P. falciparum HB3 in erythrocytes, SYBR Green DNA, 72 h; at 28.5 µM unless noted. A digest of the protocol: as §1
The nature of assay [5]: High-throughput drug toxicity screening in the BPDCN cell line Cal-1 (AID 1224825; call rule not given here). The conditions noted are these: Cal-1 BPDCN cell viability, qHTS; at 45.8 µM (top of the series) unless noted. A digest of the protocol: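 500 Cal-1 cells/well, RPMI + glutamine + 10% FBS (phenol red-free); cpd added by pin tool; 48 h, 37C, 5% CO2; CTG 15 min RT, lumi read. Normalised: DMSO 100%, bortezomib 9.2 uM 0%.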

The nature of assay [6]: qHTS assay for measurement of the activity of small molecule inhibitors on Zika virus induced Caspase-3 activity in human iPSC derived neural progenitor cells (hNPCs) (AID 1224857). Also: % of control where 0% means no effect; nearly all actives have a fitted effect of over 65% in size. Summed up: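 Percent inhibition of virus-induced caspase-3/7 luminescence (Caspase-Glo), scaled between uninfected cells and Zika-infected cells. hNPCs received compound 1 hr before ZIKV at 2 FFU/cell, with 6 hours infection at 37 C.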

Assay [7] in a line: qHTS assay for measurement of the activity of small molecule inhibitors on Zika virus induced Caspase-3 activity in human astrocytoma cells (AID 1224859).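 Also: plate controls were ZIKV-infected untreated cells for no effect and uninfected cells for full effect.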 Summed up: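 Luminescent caspase-3/7 read-out (30 min reagent, room temperature) in human SNB-19 cells infected 6 h with ZIKV (2 FFU/cell) after 1 h compound pre-incubation; Data were normalised to uninfected and infected wells.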

Assay [8] is described as follows: qHTS Screen of the MIPE 4.0 Collection Against Ewings Sarcoma (RDES) (AID 1259252). Also: nearly all actives have a fitted effect of over 35% in size. Also: potency is read from the fitted curve at half-maximal effect. A digest of the protocol: (§2)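 Cells plated in serum-containing RPMI (5% FBS) and treated with compound dilutions for 48 h. Readout luminescent viability; normalization relied on vehicle (no inhibition) and media-only columns (full inhibition).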
Assay [9] is described as follows: qHTS Screen of the MIPE 4.0 Collection Against Ewings Sarcoma (TC71) (AID 1259253). Also: nearly all actives have a fitted effect of over 40% in size. Also: potency is read from the fitted curve at half-maximal effect. Summed up:
as §2

The nature of assay [10]: qHTS profiling for inhibitors of Plasmodium falciparum (DD2) proliferation (AID 743323; call rule not given here). The conditions noted are these: lower = more inhibition; at 28.7 µM (top of the series) unless noted. Summed up: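 SYBR Green fluorescence (ex 485, em 535 nm) of lysed cultures gives parasite DNA content; wells normalized to artemisinin (0.29 uM) and DMSO controls. Infected red cells: 0.3% parasitemia, 2.5% hematocrit, 72 h, 37 C.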

A short description of assay [11]: qHTS profiling for inhibitors of Plasmodium falciparum (HB3) proliferation (AID 743324).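 Also: 100% = DMSO vehicle wells and 0% = artemisinin-treated control wells.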 The conditions noted are these: Plasmodium falciparum HB3 blood-stage proliferation; at 28.7 µM (top of the series) unless noted. Summed up: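 P. falciparum HB3 grown in erythrocytes (0.3% parasitemia, 2.5% hematocrit final) with compound for 72 h at 37 C, 5% CO2. Parasite DNA detected by SYBR Green after saponin/triton lysis overnight; normalized to 0.29 uM artemisinin and DMSO.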

Assay [12] can be described thus: qHTS Screen of the MIPE 4.0 Collection Against Ewings Sarcoma (EW8) (AID 1259255). Also: nearly all actives have a fitted effect of over 35% in size. Also: potency is read from the fitted curve at half-maximal effect.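 As to viability: 100% = DMSO-treated cells and 0% = medium-only wells without cells.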 Summed up:
as §2

Assay [13] is described as follows: Identifying Small Molecule Inhibitors of Pancreatic Cancer Stem Cells (SN12C, Adherent) (AID 1259358).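 Also: cell survival measured after 48 h of compound exposure.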 A digest of the protocol: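 Pre-formed 14-day tumor spheroids or adherent cells dosed and incubated 48 h, 37C, 5% CO2. Viability assessed by CellTiter-Glo.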
A short description of assay [14]: Identifying Small Molecule Inhibitors of Pancreatic Cancer Stem Cells (SN12C, Spheroid) (AID 1259360).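 Also: 100% = DMSO-treated cells and 0% = wells without cells.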 The conditions noted are these: Potency: SN12C spheroid viability. A digest of the protocol:
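Cytotoxicity read by CellTiter-Glo luminescence after 48 h compound exposure at 37C; percent activity scaled between DMSO-treated cells and cell-free wells. Spheroid formats used cells pre-formed 14 days in stem cell media on hydrogel.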

A short description of assay [15]: qHTS assay to identify small molecule inhibitors of chordoma cells - UCH-1 (AID 1259355). Also: % is scaled to controls: 0 for no effect and ±100 for the full control effect; nearly all actives have a fitted effect of over 55% in size. Summed up:
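Seed 800 cells per well; incubate overnight at 37 C, 5% CO2. Add test compounds (15 concentrations), then the auranofin–topoisomerase-agent combination. Incubate 48hr, add CellTiter-Glo, wait 30min, read luminescence.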

Assay [16] is described as follows: qHTS assay to identify small molecule inhibitors of chordoma cells - UCH-2 (AID 1259356). Also: % is scaled to controls: 0 for no effect and ±100 for the full control effect.
A short description of assay [17]: qHTS Screen of the MIPE 4.0 Collection Against Ewings Sarcoma (TC32) (AID 1259256). Also: nearly all actives have a fitted effect of over 45% in size. Also: potency is read from the fitted curve at half-maximal effect. A digest of the protocol: as §2

Regarding `CC1C(=O)OC2C(O)C34C5CC(C(C)(C)C)C36C(OC(=O)C6O)OC4(C(=O)O5)C12O` (stereo not drawn), in [1], the parasite growth, % of DMSO control came out at 93.4%. Moreover, in assay [2], the parasite growth remaining, % of DMSO control (lower = more inhibition) stood at 94.5%. This molecule came in with a parasite growth, % of control (lower = inhibition) in [3] of 85.6%. Further, the growth, % of control in [4] is 83.4%. The viability (% of control) in assay [5] worked out at 16.8%. In addition, the Potency result in assay [6] and in assay [7] was “inactive” throughout. For the same molecule, the Potency in assay [8] is 13200 nM (active); in assay [9] it was 14800 nM (active).
With `Cn1cc(-c2ccc3nnc(Sc4ccc5ncccc5c4)n3n2)cn1`, in assay [10], the activity, percent of control is 95.2%. The remaining proliferation (% of control), lower = more inhibition in [11] turned out to be 72.7%. Also, the parasite growth, % of DMSO control in assay [1] is 36.1%. Also, the parasite growth remaining, % of DMSO control (lower = more inhibition) in assay [2] amounted to 86.3%. Further, in assay [3], the parasite growth, % of control (lower = inhibition) stood at 42.5%. The viability (% of control) in assay [5] amounted to 102%. Further, the Potency entry in assay [6], in assay [7], in assay [12], in [13] and in assay [14] was “inactive” each time. Further, the Potency in assay [8] was 20900 nM (active).
The molecule `COc1ccnc(CS(=O)c2nc3ccc(OC(F)F)cc3[nH]2)c1OC` (stereo not drawn) returned a parasite growth, % of DMSO control in assay [1] of 58.5%. For the same molecule, the parasite growth remaining, % of DMSO control (lower = more inhibition) in assay [2] was 95.8%. For the same molecule, in [4], the growth, % of control is 91%. The viability (% of control) in [5] was 108%. The Potency result in [6], in assay [7], in assay [9] and in [12] was “inactive” each time. Also, the result in assay [15] and in assay [16] was inactive.
In [1], `c1cc(OCCN2CCCCC2)cc(-c2n[nH]c3ccc(-c4ncn[nH]4)cc23)c1` displayed a parasite growth, % of DMSO control of 8.07%. In addition, the parasite growth remaining, % of DMSO control (lower = more inhibition) in [2] was 9.76%. Further, the parasite growth, % of control (lower = inhibition) in assay [3] amounted to 9.96%. In assay [4], this molecule displayed a growth, % of control of 3.58%. For the same molecule, the viability (% of control) in assay [5] is 20.5%. Also, the Potency result in assay [6] and in assay [7] was “inactive” in each case. For the same molecule, the Potency was 10500 nM (active) in assay [8] and 23500 nM (active) in assay [9].
With `CCc1cccc(CC)c1NC(=O)N1Cc2[nH]nc(NC(=O)c3ccc(N4CCN(C)CC4)cc3)c2C1`, the parasite growth, % of DMSO control in assay [1] was determined as 19%. Besides, the parasite growth remaining, % of DMSO control (lower = more inhibition) in assay [2] came to 82.8%. Besides, the parasite growth, % of control (lower = inhibition) in assay [3] stood at 21.6%. Besides, in assay [4], the growth, % of control came to 6.85%. In addition, in [5], the viability (% of control) was 12.8%. For the same molecule, the Potency result in assay [6] and in [7] was “inactive” each time. The Potency in assay [8] was 5900 nM (active); in assay [9] it was 4180 nM (active); in assay [17] it was 526 nM (active).
Take `C[C@@H]1O[C@@H](O[C@H]2CC[C@@]3(C)[C@H](CC[C@@H]4[C@H]3C[C@@H](O)[C@]3(C)[C@@H](C5=CC(=O)OC5)CC[C@]43O)C2)C[C@H](O)[C@@H]1O[C@H]1C[C@H](O)[C@H](O[C@H]2C[C@H](O)[C@@H](O)[C@@H](C)O2)[C@H](C)O1` (stereo in doubt): the parasite growth, % of DMSO control in assay [1] worked out at 57.6% [at 57.5 µM]. Further, in assay [2], the parasite growth remaining, % of DMSO control (lower = more inhibition) was determined as 91.8% [at 57.5 µM]. In addition, in [4], the growth, % of control was 57% [at 57.5 µM]. The viability (% of control) in [5] was 4.87% [at 92.2 µM]. Moreover, the Potency result in assay [6] and in assay [7] was “inactive” each time. The Potency is 340 nM (active) in [8], 241 nM (active) in [9] and 215 nM (active) in assay [12].
With `O=c1cc(-c2ccc(O)c(O)c2)oc2cc(O)cc(O)c12`, the parasite growth, % of DMSO control in assay [1] came out at 13%. This molecule also had a parasite growth, % of control (lower = inhibition) in [3] of 27.8%. This molecule also gave a growth, % of control in assay [4] of 14%. In addition, the viability (% of control) in [5] is 68.6%. The Potency entry in assay [6], in [7], in assay [9], in [12] and in [17] was “inactive” each time.
As to `CN[C@@H](C)[C@H]1[C@H](O)C[C@@]2(C)[C@@H]3CC[C@H]4C(C)(C)[C@@H](NC)CC[C@@]45C[C@@]35CC[C@]12C`, the parasite growth, % of DMSO control in assay [1] was found to be 16.9%. Further, the parasite growth remaining, % of DMSO control (lower = more inhibition) in [2] was found to be 50.3%. The parasite growth, % of control (lower = inhibition) in assay [3] was 12.6%. The growth, % of control in [4] amounted to 13.3%. Moreover, in assay [5], the viability (% of control) stood at 89.5%. The Potency entry in assay [6], in assay [8] and in assay [12] was “inactive” in each case.
The molecule `O=C(O)c1nc(=O)[nH]c(=O)[nH]1` returned a parasite growth, % of DMSO control in assay [1] of 88.8% [at 9.64 µM]. Besides, in assay [2], the parasite growth remaining, % of DMSO control (lower = more inhibition) came out at 106% [at 9.64 µM]. This molecule also displayed a parasite growth, % of control (lower = inhibition) in [3] of 93.6% [at 9.64 µM]. The viability (% of control) in assay [5] was determined as 99.2% [at 23.2 µM]. Moreover, the Potency entry in assay [6], in assay [7], in [8], in [12] and in assay [17] was “inactive” throughout. Moreover, the molecule was classed as inactive in assay [15] and in assay [16].
On to `C[C@@H]1[C@H](O)[C@@H](C)C=CC=CC=CC=CC=CC=CC=C[C@H](O[C@@H]2O[C@H](C)[C@H](O)[C@H](N)[C@@H]2O)C[C@@H]2O[C@](O)(C[C@@H](O)C[C@@H](O)[C@H](O)CC[C@@H](O)C[C@@H](O)CC(=O)O[C@H]1C)C[C@H](O)[C@@H]2C(=O)O`, for which, in [1], the parasite growth, % of DMSO control came out at 16.7%. For the same molecule, the parasite growth remaining, % of DMSO control (lower = more inhibition) in [2] turned out to be 9.78%. Moreover, the parasite growth, % of control (lower = inhibition) in [3] was found to be 7.41%. In assay [4], this molecule registered a growth, % of control of 29.7%. For the same molecule, in assay [5], the viability (% of control) was determined as 4.45%. Further, the Potency entry in assay [6] and in [7] was “inactive” throughout. Further, the Potency was 105 nM (active) in [8], 1180 nM (active) in assay [12] and 743 nM (active) in [17].
Turning to `CN1CCN2c3ncccc3Cc3ccccc3C2C1` (stereo not drawn), in [2], the parasite growth remaining, % of DMSO control (lower = more inhibition) came to 93.6%. Besides, in [3], the parasite growth, % of control (lower = inhibition) came out at 50.4%. The same molecule came in with a growth, % of control in assay [4] of 75.6%. Also, in assay [5], the viability (% of control) was 112%. Besides, the Potency result in [6], in assay [7], in assay [8], in assay [9] and in assay [17] was “inactive” each time. Besides, the result in assay [15] and in assay [16] was inactive.
